Drawing on PubChem BioAssay (NCI), this text covers growth for 33 molecules.

The panel holds about 83,000 compounds, 20% with a hit somewhere; the sample as a whole holds those more often.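 How to read the values: 0–100, growth inhibition (40 = 60% inhibited); 0, no net growth; -100 to 0, cell death (-40 = 40% of starting cells died; -100 = all dead).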 Unmarked numbers belong to inactive results. Activity calls are given as the source filed them. The calls were made as follows: active = growth percent below 10; inactive = the rest.

In this assay the test system is MDA-MB-468 breast. The assay can be described thus: NCI-60 one-dose screen, 48 h (100 = growth as untreated, 0 = no growth, -100 = all killed). The note with it: 10 µM unless noted.
Consider `S=c1[nH]nc2ccccn12`, for which the growth is 98.2%. With `C=C(C)[C@@H]1CC[C@]2(C)[C@H](CC=C3[C@@H]4C[C@](C)(C(=O)N5CCN(C)CC5)CC[C@]4(C)CC[C@]32C)[C@@]1(C)CCC#N`, the growth is 38.3%. Consider `O=S(=O)(Nc1ccc(Cl)c(Cl)c1)c1ccc(-c2cnc(C3CC3)o2)cc1`, for which the growth was 7.72% (active). To `C/C(=N/NC(N)=S)C(=O)O` belongs 39.2%.

Regarding `O=C(O)CCN1CCN(c2cccc(Cl)c2)CC1`, the growth was 103%. As for `COc1c(Br)cc(C(c2cc(Br)c(OC)c(Br)c2)c2ccccc2C(=O)O)cc1Br`, the figure is 100%; as for `CCOC(=O)/C(F)=C/C1CC1C1CCCCC1` (stereo not drawn), 96.9%; as for `O=S(=O)(NCCCNc1nccc(-c2c(-c3ccccc3)nc3occn23)n1)c1ccc(Cl)cc1`, 67.1%. To `O=[N+]([O-])c1ccc(SSc2ccc([N+](=O)[O-])cc2Cl)c(Cl)c1` belongs 74.6%. As for `CC(=O)Oc1ccccc1C(=O)N=C1[Se]CCCN1C(=O)c1ccccc1OC(C)=O`, the figure is -19.2% (active); as for `COc1ccc(C)cc1NC(=O)SC(C)C`, 91.9% [100 µM]. With `COCCCNc1nc(NC(=O)c2ccc(F)cc2C)cc(-c2cccnc2)n1`, the growth was 111%. To `CCCCCCCCCCCCC[N+](C)(C)Cc1ccccc1` belongs -25.3% (active); to `NC(=S)N/N=C/c1ccc(N)cc1`, 106%; to `COc1ccc(C2C(C#N)=C(N)Oc3n[nH]c(-c4cccs4)c32)cc1I` (stereo not drawn), 86.8%. As for `C=C(C)[C@@H]1CC[C@]2(C)[C@H](C(=O)C=C3[C@@H]4C[C@](C)(C(=O)N5CCN(C)CC5)CC[C@]4(C)CC[C@]32C)[C@@]1(C)CCC#N`, the figure is -76.5% [100 µM] (active). For `COc1cc(C2CC(c3ccc(Nc4nc(NCCO)nc(N5CCOCC5)n4)cc3)=NN2c2cc(Cl)cc(Cl)c2)cc(OC)c1OC` (stereo not drawn), the growth is 64%. As to `CCOc1ccccc1Cn1ccnc1CCc1c(Cl)c(O)cc(O)c1C(=O)OC`, the growth is 106%. On to `C#COc1cccc(Nc2c(C#N)cnc3ncc(NC(=O)CCl)cc23)c1`, for which the growth is 3.39% [6.25 µM] (active). In the case of `CN[C@@H](CCCNC(N)=NC/C=C(/C)CCC=C(C)C)C(=O)N(C)[C@@H](CCCNC(N)=NCC=C(C)C)C(=O)N[C@H](C)[C@H](OS(=O)(=O)O)c1ccc(OS(=O)(=O)O)c(COS(=O)(=O)O)c1`, the growth was 97.3%. For `CSc1nccc(-c2c(-c3ccc(F)c(OCc4ccc(F)cc4)c3)nc3sccn23)n1`, the growth was 23.3%.

In the case of `CC1=Nc2cnc(Nc3ccc(OCCN4CCCC4)cc3)nc2Nc2ccccc21`, the growth is 57%. As for `COc1ccc(-c2nc(C#N)c(NCC(c3ccc(Cl)cc3)N3CCCCC3)o2)cc1` (stereo not drawn), the figure is 93.3%; as for `CCc1ccc(C(=Nc2ccc(N(C)C(=O)CN3CCN(C)CC3)cc2)c2c(O)[nH]c3ccc(C(=O)OC)cc23)cc1`, -75.6% (active). Turning to `CC(C)=CCC[C@](C)(O)[C@H]1CC[C@]2(C)[C@@H]1CC[C@@H]1[C@@]3(C)C/C(=C/c4ccco4)C(=O)C(C)(C)[C@@H]3CC[C@]12C`, the growth was 111%. To `C=C(C)[C@@H]1CC[C@]2(COCCCNCCCN)CC[C@]3(C)[C@H](CC[C@@H]4[C@@]5(C)CC[C@H](OCCCN)C(C)(C)[C@@H]5CC[C@]43C)[C@@H]12` belongs -67.8% (active). To `COc1ccc(/C=C2\N=C(c3ccccc3)N(c3cc(OC)c(OC)cc3C(=O)N3N=C(C)CC3=O)C2=O)cc1` belongs 93%; to `COc1ccc(C(=O)N2c3ccccc3Sc3ccccc32)c(OC)c1`, 0.159% (active). For the molecule `CC(C)=CC/C=C(/C)[C@H]1CC[C@]2(C)[C@@H]1CC[C@@H]1[C@@]3(C)CCC(=O)NC(C)(C)[C@@H]3CC[C@]12C`, the growth is -17.7% [100 µM] (active). To `COCCN1CCN(Cc2ccc(-c3n[nH]c4c3C(=O)c3c(NC(=O)NN5CCOCC5)cccc3-4)cc2)CC1` belongs -45.1% (active); to `COc1ccc2oc3c4[nH]c5ccccc5c4c4c(c3c2c1)C(=O)N(O)C4=O`, 104%; to `CNC(=O)OC1C(O[C@H]2C[C@H]3[C@@H]4CC=C5C[C@@H](O)CC[C@]5(C)[C@H]4CC[C@]3(C)[C@H]2[C@H](C)C(=O)CCC(C)C)OCC(O)C1OC1OCC(O)C(O)C1OC(=O)c1ccc(OC)cc1` (stereo partly drawn), -0.149% (active). Turning to `Cc1ccc(C(=O)N(CCCN)[C@@H](c2nc3cc(Cl)ccc3c(=O)n2Cc2ccccc2)C(C)C)cc1`, the growth is -84.4% (active).
